Results from the supplement of paper PMC6555819.

Assays:
Assay in all cases: PBM binding z-score (relative to random genomic background probes); higher = stronger binding; sequences stand for … in GC…GCGATTGACAGCGTAGAATGAAGG
[1] = system: FXR:RXRa (NR concentration 270 nM, RXRa partner concentration 90 nM)
Method in brief: (§1)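 Scanned fluorescence from custom Agilent 4×180K protein-binding microarrays was regression-normalized. Binding z-scores use random background probes as reference. Ligand-free nuclear receptor dimers were incubated on the arrays for 1 h and detected with antibodies against each partner (one per run).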

[2] = system: LXRa:RXRa (NR concentration 270 nM, RXRa partner concentration 90 nM)
Method in brief: as §1

[3] = system: LXRa homodimer (NR concentration 270 nM)
Method in brief: as §1

[4] = system: LXRb:RXRa (NR concentration 270 nM, RXRa partner concentration 90 nM)
Method in brief: as §1

[5] = system: LXRb homodimer (NR concentration 270 nM)
Method in brief: as §1

[6] = system: PPARa:RXRa (NR concentration 270 nM, RXRa partner concentration 90 nM)
Method in brief: as §1

[7] = system: PPARg:RXRa (NR concentration 180 nM, RXRa partner concentration 90 nM)
Method in brief: as §1

[8] = system: PPARg:RXRa 270nM:90nM, anti-RXR (NR concentration 270 nM, RXRa partner concentration 90 nM)
Method in brief: as §1

[9] = system: PPARg:RXRa 30nM:10nM, anti-RXR (NR concentration 30 nM, RXRa partner concentration 10 nM)
Method in brief: as §1

[10] = system: PPARg:RXRa 90nM:30nM, anti-RXR (NR concentration 90 nM, RXRa partner concentration 30 nM)
Method in brief: as §1

[11] = system: PPARg:RXRa DBDmut IVT, anti-RXR (DBD mutation: RXRa K156A/R161A, NR concentration 270 nM, RXRa partner concentration 90 nM)
Method in brief: as §1

[12] = system: PPARg:RXRa IVT, anti-PPARg (NR concentration 270 nM, RXRa partner concentration 90 nM)
Method in brief: as §1

[13] = system: PPARg DBDmut:RXRa IVT, anti-PPARg (DBD mutation: PPARg1 K132A/R137A, NR concentration 270 nM, RXRa partner concentration 90 nM)
Method in brief: as §1

[14] = system: PPARg DBDmut IVT, anti-PPARg (DBD mutation: PPARg1 K132A/R137A, NR concentration 270 nM)
Method in brief: as §1

[15] = system: PPARg homodimer (NR concentration 180 nM)
Method in brief: as §1

[16] = system: PXR:RXRa (NR concentration 270 nM, RXRa partner concentration 90 nM)
Method in brief: as §1

[17] = system: PXR homodimer (NR concentration 270 nM)
Method in brief: as §1

[18] = system: RARa:RXR (NR concentration 270 nM, RXRa partner concentration 90 nM)
Method in brief: as §1

[19] = system: RARa homodimer (NR concentration 270 nM)
Method in brief: as §1

[20] = system: RARb:RXRa (NR concentration 270 nM, RXRa partner concentration 90 nM)
Method in brief: as §1

Row | Sequence | PBM binding z-score [1] | PBM binding z-score [2] | PBM binding z-score [3] | PBM binding z-score [4] | PBM binding z-score [5] | PBM binding z-score [6] | PBM binding z-score [7] | PBM binding z-score [8] | PBM binding z-score [9] | PBM binding z-score [10] | PBM binding z-score [11] | PBM binding z-score [12] | PBM binding z-score [13] | PBM binding z-score [14] | PBM binding z-score [15] | PBM binding z-score [16] | PBM binding z-score [17] | PBM binding z-score [18] | PBM binding z-score [19] | PBM binding z-score [20]
1 | CCTTACGGCTCACTCCAGGTTATAGCATCGGAGT | 0.29 | 0.942 | 1.31 | 0.0567 | 0.303 | -0.0224 | 0.265 | -0.277 | 0.181 | -0.238 | 0.594 | -0.0865 | -0.339 | -0.313 | 0.301 | -0.0761 | 0.257 | 0.372 | 0.095 | 0.00286
2 | AGAACGAGGGCAATGAGCTGATAGCACGGGTGGC | 0.394 | 0.368 | -0.433 | -0.35 | -0.559 | 1.4 | 1.29 | 0.822 | -0.0771 | 0.27 | 3.25 | 2.14 | 0.548 | -0.351 | -0.0817 | 0.131 | 0.0255 | 0.176 | -0.301 | 2
3 | CCTTACGGGTCACTCACAGGTTATAGCATTTGGA | 4.95 | 4.32 | 0.653 | 3.67 | 0.243 | 5.1 | 4.15 | 3.82 | 1.29 | 2.78 | 3.1 | 3.43 | 0.37 | 0.401 | 3.21 | 3.56 | 0.559 | 4.46 | 1.29 | 3.77
4 | GCGCCTGGGGCAAAGCAGGTTACCATAAGGTTGG | 0.19 | -0.148 | -0.679 | -0.341 | -1.26 | 0.474 | 0.0826 | -0.405 | -0.693 | -0.771 | 0.355 | -0.0318 | -1.1 | -1.44 | -0.5 | 0.277 | -0.671 | 0.359 | -0.592 | 1.02
5 | AGAACGAGGGCACGCTGAGTTGATCGCAGAGTAG | 0.98 | 0.604 | -0.623 | 0.0852 | -0.872 | 2.16 | 1.93 | 1.66 | 0.193 | 0.789 | 4.59 | 4.13 | 0.408 | -0.362 | -0.239 | 1.53 | 0.103 | 0.735 | -1.04 | 2.57
6 | TCATATAGGTAAAAGCTAGGTGAAAGTCCGATCT | 0.543 | 0.688 | -0.0379 | 0.557 | -0.187 | 1.69 | 1 | 2.74 | 4 | 3.37 | 3.84 | 2.83 | 1.06 | 1.08 | 0.659 | 0.255 | 0.0441 | 1.01 | 0.436 | 0.407
7 | CCGACTGGGGCAAAGGTTAACATACTCAGTACGA | 2.41 | 2.19 | 0.28 | 2.96 | -0.551 | 6.17 | 11.3 | 9.21 | 9.81 | 10.1 | 4.64 | 6.54 | 0.226 | -0.237 | 1.61 | 3.12 | -0.0875 | 4.64 | 0.346 | 2.77
8 | ATCTCTAGGTAAAAGTTGAGTGAATCCCGAGGAT | 0.0929 | 0.162 | 0.126 | -0.0605 | 0.531 | 2.84 | 4.94 | 6.21 | 5.21 | 6.22 | 2.05 | 2.5 | 1.01 | 1.53 | 0.688 | 0.0685 | 0.147 | 0.3 | 0.494 | 0.471
9 | ATACCAAGATGATCGTGAGGTCGTTGATACTAAC | 1.11 | 0.576 | 0.456 | 0.892 | 0.0732 | 0.598 | 0.48 | -0.158 | 0.129 | -0.00184 | 0.165 | 0.114 | 0.181 | 0.947 | 0.378 | 1.67 | 1.32 | 1.35 | 0.361 | 0.547
10 | CCGACTGGGGCGAAGGTTACCATACTCAGTACGA | -0.11 | -0.108 | -0.381 | 0.654 | -1.24 | 3.09 | 7.04 | 7.02 | 5.36 | 6.85 | 1.13 | 2.83 | -0.805 | -0.462 | 0.137 | 0.261 | -0.624 | 0.961 | -0.33 | 0.726
11 | CCAGACAGGTGATAAGGTAACTCAGCCTCGATTA | 0.336 | 0.0665 | -0.0911 | 0.157 | -0.187 | 0.51 | 0.555 | 0.114 | 0.063 | 0.191 | 0.812 | 0.261 | 0.0987 | -0.29 | 1.14 | -0.0216 | 0.227 | 0.472 | 0.984 | 0.359
12 | AGAACGAGAGCAATGAGTTGATAGCACGGGTGGC | -0.715 | -0.7 | -0.726 | -0.759 | -0.725 | -0.447 | 0.796 | -0.0173 | -0.196 | 0.0595 | 0.0253 | -0.231 | -0.979 | -0.694 | -1.02 | -0.378 | -0.202 | -0.818 | -0.732 | -0.525
13 | CGTCCAAGGTCAAGGTCAGTAAAAGAGACTCGAA | 7.33 | 5.66 | 1.22 | 4.68 | 0.908 | 5.72 | 6.21 | 5.92 | 2.62 | 4.87 | 3.53 | 4.49 | 0.553 | 0.71 | 4.59 | 4.72 | 1.84 | 5 | 3.01 | 5.53
